Bioassay records as filed in PubChem.
Rows were chosen to be rich in hits. Some 4.3% of all compounds tested hit in one or more screens of this group.
BoNT F protease: blocks Botulinum neurotoxin F light chain protease. Multiplex microsphere protease cleavage assay, flow cytometry. inhibition, % at 10 µM. 0.22% of 360,000 active. AID 588497; in the data active = inhibition above about 35%, passing the limit was not always enough; inconclusive = no clear call, values can overlap the other calls
Anthrax LF inh2: anthrax lethal factor protease inhibition; AID 588501; 0.12% of 360,000 active; multiplex microsphere protease cleavage assay, LF; P15917; inhibition, % at 10 µM
BoNT-A LC inh2: blocks Botulinum neurotoxin A light chain protease. multiplex microsphere protease substrate cleavage, flow cytometry. inhibition, % at 10 µM. 0.17% of 360,000 active. AID 588499
MazEF act: increases E. coli MazEF RNase cleavage of RNA; P0AE70; FAM/BHQ RNA-DNA oligo cleavage fluorescence, 5 h; activation, % at 20 µM; 0.32% of 350,000 active; AID 504720; in the data active = activation above about 50%
Autofluor counter: flagged as autofluorescent in microsphere protease counterscreen; compound autofluorescence counterscreen, microsphere flow cytometry; active compounds read high; fluorescence intensity (concentration not given with the values); 3.1% of 360,000 active; AID 624483; in the data active = fluorescence intensity above about 16000; inconclusive = no clear call, values can overlap the other calls
PfHsp40 rescue: rescue of PfHsp40-mediated yeast toxicity. growth rescue, % at 12.5 µM. 0.68% of 340,000 active. S. cerevisiae expressing PfHsp40, growth rescue, ATP luminescence; in the data active = growth rescue above about 28%, passing the limit was not always enough; inconclusive = no clear call, values can overlap the other calls;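 note: yeast W303a lacking pdr1 and pdr3 grown in galactose medium; growth measured after three days at 30 °C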
BoNTA LC inh 1: inhibitors of Botulinum neurotoxin A light chain protease. 3% of 720 active. multiplex microsphere protease assay, flow cytometry. inhibition, % at 10 µM. shares compounds with BoNT F protease; in the data active = inhibition above about 32%
BoNTF LC inh 1: inhibitors of Botulinum neurotoxin F light chain protease | shares compounds with BoNT F protease | inhibition, % at 10 µM | 720 tested, under 10 active | AID 602140 | multiplex microsphere protease cleavage assay, flow cytometry; call rule not given here
Anthrax LF CP1: inhibitors of Bacillus anthracis lethal factor protease. shares compounds with BoNT F protease. multiplex microsphere protease cleavage assay, LF. inhibition, % at 10 µM. 720 tested, under 10 active. AID 602142; call rule not given here
Of the large screens only hits and unclear results are named; the others gave an inactive call (follow-up assays come after a bar, where shown). Cut-off read from the data, not from the text of the source, unless noted: active = inhibition above about 30%; inconclusive = no clear call, values can overlap the other calls; inactive = below that.

CCN(CC)CCCn1c(SCC(=O)NCC2CCCO2)nc2ccccc2c1=O (stereo unspecified)	Autofluor counter inconclusive
CCOCCCNC(=O)C(c1ccc(C)cc1)N(Cc1ccc2c(c1)OCO2)C(=O)CNC(C)=O (stereo unspecified)	BoNT F protease 35.1 | BoNTA LC inh 1 inactive | BoNTF LC inh 1 inactive | Anthrax LF CP1 inactive
CCOC(=O)c1c(C)[nH]c(C(=O)CSc2nc(C)cc(C)n2)c1C	PfHsp40 rescue inconclusive
Nc1[nH]c(C(=O)c2ccccc2)c(-c2ccccc2C(F)(F)F)c1C(=O)NCCc1cccs1	none (no result: MazEF act, PfHsp40 rescue)
CSc1ccc(NC(=O)c2cccnc2)cc1C#N	none
C[C@@H]1[C@H]2[C@@H]3CC[C@@H](C3)[C@H]2CN[C@H]1c1cn(Cc2ccccc2)c2ccccc12	none
COc1ccc(C(=O)NCc2ccc(N3CCN(C)CC3)cc2)cc1	none
Cc1nc2cc3ccccc3cc2n1C	none
FC(F)(F)c1ccc(CNCCc2ccc3c(c2)OCO3)cc1	BoNT F protease 71.4 | BoNTA LC inh 1 inactive | BoNTF LC inh 1 inactive | Anthrax LF CP1 inactive
COc1ccc(CN2CCN(C3CCSCC3)CC2CCO)c(C)c1C (stereo unspecified)	none
Cn1cnc([N+](=O)[O-])c1Sc1nc2ccccc2[nH]1	Anthrax LF inh2 34 (no result: PfHsp40 rescue) | BoNTA LC inh 1 inactive | BoNTF LC inh 1 inactive | Anthrax LF CP1 inactive
CC(Oc1ccc(Br)cc1)c1nc2c3ccccc3nc(=S)n2[nH]1 (stereo unspecified)	BoNT F protease 36 | BoNTA LC inh 1 inactive | BoNTF LC inh 1 inactive | Anthrax LF CP1 inactive
CCn1nc(-c2cccs2)nc2c(=O)n(C)c(=O)nc1-2	none (no result: BoNT F protease, Anthrax LF inh2, BoNT-A LC inh2, Autofluor counter)
CC(C(=O)NC1CC1)c1ncc(C(F)(F)F)cc1Cl (stereo unspecified)	none
CCc1ccc(-c2cc(C(F)(F)F)n3nc(C(=O)Nc4c(C)nn(Cc5ccccc5Cl)c4C)cc3n2)s1	BoNT-A LC inh2 inconclusive, Autofluor counter 21126 | BoNTA LC inh 1 inactive | BoNTF LC inh 1 inactive | Anthrax LF CP1 inactive
CSc1ccc(C(=O)C2CCCN(CCCn3cccn3)C2)cc1 (stereo unspecified)	BoNT F protease 37.2 | BoNTA LC inh 1 inactive | BoNTF LC inh 1 inactive | Anthrax LF CP1 inactive
CCC(=O)Nc1cccc(C(=O)N(Cc2ccccc2)Cc2ccccc2)c1	BoNT F protease 44.1 | BoNTA LC inh 1 inactive | BoNTF LC inh 1 inactive | Anthrax LF CP1 inactive
O=C(COC(=O)CCNS(=O)(=O)c1ccccc1)NC(=O)Cc1ccccc1	none
CC(C)(C)C(=O)c1sc2nc(-c3cccs3)cc(C(F)(F)F)c2c1N	Anthrax LF inh2 34.0, BoNT-A LC inh2 33.9, MazEF act active | BoNTA LC inh 1 inactive | BoNTF LC inh 1 inactive | Anthrax LF CP1 inactive
COC(=O)C1=C(C)NC(C)=C(C(=O)OC)C1c1ccc(NC(C)=O)cc1	none
COc1cc(NC(=O)C2CCCCC2)c(OC)cc1NC(=O)c1ccco1	none
O=C(O)C1CCCCC1C(=O)NCCCN1CCCC1=O (stereo unspecified)	BoNT F protease 48.0 | BoNTA LC inh 1 inactive | BoNTF LC inh 1 inactive | Anthrax LF CP1 inactive
O=C(Nc1nc2ccc(Cl)cc2s1)[C@@H]1CCCN1C(=O)c1cccs1	none
CCCNC(=O)c1cccc(NC(=O)C(C)C)c1	none
COc1ccc2cc(C(c3nnnn3CCc3ccccc3)N3CCC(O)CC3)c(=O)[nH]c2c1 (stereo unspecified)	BoNT F protease active, BoNT-A LC inh2 30, Autofluor counter 38811 | BoNTA LC inh 1 inactive | BoNTF LC inh 1 inactive | Anthrax LF CP1 inactive
CCc1ccc(-c2cc(C(F)(F)F)n3nc(C(=O)Nc4cnn(Cc5ccccc5C)c4)cc3n2)s1	none | BoNTA LC inh 1 inactive | BoNTF LC inh 1 inactive | Anthrax LF CP1 inactive
O=C(Nc1cccc(F)c1)Nc1nnc([C@@H]2O[C@H](CO)[C@@H](O)[C@H]2O)s1	none (no result: MazEF act, PfHsp40 rescue)
CCc1cc2cccc(C)c2nc1SCC(=O)NC1CCCC1	BoNT F protease 37 | BoNTA LC inh 1 inactive | BoNTF LC inh 1 inactive | Anthrax LF CP1 inactive
O=S(=O)(c1ccccc1Cl)N1CCC(Cc2ccccc2)CC1	none
O=C(Nc1cnn(Cc2ccc(F)cc2)c1)c1cc2nc(-c3ccco3)cc(C(F)(F)F)n2n1	none | BoNTA LC inh 1 inactive | BoNTF LC inh 1 inactive | Anthrax LF CP1 inactive
COc1ccc(CN2CCN(CC3CC3)CC2CCO)c(C)c1C (stereo unspecified)	Anthrax LF inh2 43.2 | BoNTA LC inh 1 inactive | BoNTF LC inh 1 inactive | Anthrax LF CP1 inactive
O=C(N/N=C/c1ccc(Cl)cc1Cl)c1ccc2nc[nH]c2c1	none
Cc1ccc2cc(C(c3nnnn3C(C)(C)C)N3CCCCCC3)c(=O)[nH]c2c1 (stereo unspecified)	none | BoNTA LC inh 1 inactive | BoNTF LC inh 1 inactive | Anthrax LF CP1 inactive
Nc1c(C(=O)Nc2nccs2)sc2nc(-c3cccs3)cc(C(F)(F)F)c12	BoNT F protease 82.0, MazEF act 114.8 | BoNTA LC inh 1 inactive | BoNTF LC inh 1 inactive | Anthrax LF CP1 inactive
[O-][n+]1ccc(CC(O)(C(F)(F)F)C(F)(F)F)cc1	none (no result: PfHsp40 rescue)
CNC(=O)CSc1nnc(-c2ccco2)n1-c1ccccc1OC	none
CCn1c(=O)c(C(=O)CN2CCN(S(=O)(=O)c3cc(C)ccc3C)CC2)c(N)n(Cc2ccccc2)c1=O	none
CCC(C)(C)n1nnnc1C(c1cc2cc(C)ccc2[nH]c1=O)N1CCCC1 (stereo unspecified)	BoNT-A LC inh2 inconclusive, Autofluor counter 21937 | BoNTA LC inh 1 inactive | BoNTF LC inh 1 inactive | Anthrax LF CP1 inactive
CCc1nc2c(OCc3ccc(OC(F)F)cc3)cccn2c1N(C)C(=O)c1cccs1	none (no result: MazEF act, PfHsp40 rescue)
COc1cccc(/C=C/C(=O)OCC(=O)NCC2CCCCC2)c1OC	none
O=C(CN1CCOCC1)Nc1ccc(N2CCN(c3ccccc3)CC2)c(F)c1	none
O=C(Nc1ccc(F)cc1)N1CCCCCC1	none
CN(CC(=O)Nc1ccc(F)cc1)C(=O)COC(=O)Cc1cccs1	BoNT F protease 40.0, Autofluor counter inconclusive | BoNTA LC inh 1 inactive | BoNTF LC inh 1 inactive | Anthrax LF CP1 inactive
CC1CCN(S(=O)(=O)c2ccc3c(c2)N(CC(=O)NCCCN2CC(C)CC(C)C2)C(=O)CS3)CC1 (stereo unspecified)	none
COc1cc(/C=C2\C(=N)N3N=C(S(C)(=O)=O)SC3=NC2=O)cc(OC)c1OCCOc1ccccc1C	BoNT F protease inconclusive
CCCCn1c(N)c(N(CCOC)C(=O)CCNC(=O)c2ccc(Br)cc2)c(=O)[nH]c1=O	none
O=S(=O)(c1cccc(C(F)(F)F)c1)N1CCC(CO)(CCCc2ccccc2)CC1	Anthrax LF inh2 49, PfHsp40 rescue 55 | BoNTA LC inh 1 inactive | BoNTF LC inh 1 inactive | Anthrax LF CP1 inactive
